From PubChem BioAssay (NCI)
Compounds without any hit were thinned out: in the full panel of roughly 83,000, 20% have a hit.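 Each cell line was grown in a 96-well plate and treated with one concentration of compound for 48 hours. Values below 10 were considered active.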 Active and inactive are the calls of the source.

How the values were obtained:
Assay in all cases: NCI-60 one-dose screen, 48 h (100 = growth as untreated, 0 = no growth, -100 = all killed)
Details in all cases: 10 µM unless noted
NCI-H23 lung = test system: NCI-H23 lung
NCI-H226 lung = test system: NCI-H226 lung
NCI-H322M lung = test system: NCI-H322M lung
HOP-62 NSCLC = test system: HOP-62 NSCLC
NCI-H460 lung = test system: NCI-H460 lung
HOP-92 NSCLC = test system: HOP-92 NSCLC
NCI-H522 lung = test system: NCI-H522 lung
A549/ATCC NSCLC = test system: A549/ATCC NSCLC
786-0 renal = test system: 786-0 renal
COLO 205 colon = test system: COLO 205 colon

Measured: growth

O=C(Nc1ccc(-n2cc(-c3ccncc3)c(-c3ccc(Cl)c(O)c3)n2)cc1)N1CCOCC1
inactive: NCI-H23 lung 111% | NCI-H226 lung 103% | NCI-H322M lung 106% | HOP-62 NSCLC 95.7% | NCI-H460 lung 103% | HOP-92 NSCLC 90.6% | NCI-H522 lung 94% | A549/ATCC NSCLC 111% | 786-0 renal 101% | COLO 205 colon 97.4%

CCOC(=O)/C=C/c1cc2cc(-c3csc4ccccc34)ccc2[nH]1
inactive: NCI-H23 lung 60.6% | NCI-H226 lung 103% | NCI-H322M lung 115% | HOP-62 NSCLC 76.7% | NCI-H460 lung 83.8% | HOP-92 NSCLC 99.7% | NCI-H522 lung 40% | A549/ATCC NSCLC 55.5% | 786-0 renal 82.4% | COLO 205 colon 93.4%

Cc1ccc(S(=O)(=O)n2cc(CNc3ccc(N4CCOCC4=O)cc3)c3ccccc32)cc1
inactive: NCI-H23 lung 87.8% | NCI-H226 lung 92.4% | NCI-H322M lung 100% | HOP-62 NSCLC 84.6% | NCI-H460 lung 99.8% | HOP-92 NSCLC 38.6% | A549/ATCC NSCLC 103% | 786-0 renal 92.3% | COLO 205 colon 85.1%
active: NCI-H522 lung -10.5%

COc1cc(C(=O)c2cc(C)c3[nH]c4ccc(Cl)cc4c3c2C)cc(OC)c1OC
inactive: NCI-H23 lung 13.8% | NCI-H226 lung 54.8% | NCI-H322M lung 33% | HOP-62 NSCLC 40% | HOP-92 NSCLC 38.6% | NCI-H522 lung 35.5% | A549/ATCC NSCLC 19.6% | 786-0 renal 19.6% | COLO 205 colon 11%
active: NCI-H460 lung 4.97%

CN(C)CC1C(=O)O[C@H]2[C@H]1CC/C(COC(=O)c1cc3ccccc3[nH]1)=C\CC[C@@]1(C)O[C@@H]21 (stereo not given in full)
inactive: NCI-H23 lung 18.5% | NCI-H226 lung 23.8% | NCI-H322M lung 86.7% | HOP-62 NSCLC 43.4% | NCI-H460 lung 17.6% | A549/ATCC NSCLC 11.5%
active: HOP-92 NSCLC -63.8% | NCI-H522 lung -91.2% | 786-0 renal -81.6% | COLO 205 colon -63.9%

CC(C)C(=O)Nc1n[nH]c2cc(-c3cccc(NS(=O)(=O)C4CC4)c3)ccc12
inactive: NCI-H23 lung 53.6% | NCI-H226 lung 60% | NCI-H322M lung 96.2% | HOP-62 NSCLC 66.5% | NCI-H460 lung 84.4% | HOP-92 NSCLC 72.7% | NCI-H522 lung 40.8% | A549/ATCC NSCLC 80.3% | 786-0 renal 89.2% | COLO 205 colon 84.7%

CC(=O)N1N=C(c2ccc(Nc3nc(Nc4ccc(F)cc4)nc(Nc4ccc(F)cc4)n3)cc2)CC1c1cccc([N+](=O)[O-])c1 (stereo not given)
inactive: NCI-H23 lung 78.9% | NCI-H226 lung 101% | NCI-H322M lung 85.6% | HOP-62 NSCLC 82% | NCI-H460 lung 102% | HOP-92 NSCLC 71.2% | NCI-H522 lung 77% | A549/ATCC NSCLC 91.1% | 786-0 renal 86.4% | COLO 205 colon 84.9%

CSc1n(Cc2ccc3ccccc3c2)c(C)c[n+]1Cc1ccc2ccccc2c1
active: NCI-H23 lung -50.8% | NCI-H226 lung -37% | HOP-62 NSCLC 4.62% | NCI-H460 lung -0.332% | HOP-92 NSCLC -44.4% | NCI-H522 lung -26.9% | 786-0 renal 8.97% | COLO 205 colon -54.3%
inactive: NCI-H322M lung 40.5% | A549/ATCC NSCLC 16.5%

COC(=O)c1ccc(CSc2nnc(-c3c(C)nc4ccc(C)cn34)o2)cc1
inactive: NCI-H23 lung 85.9% | NCI-H226 lung 95.2% | NCI-H322M lung 98.2% | HOP-62 NSCLC 89.6% | NCI-H460 lung 109% | HOP-92 NSCLC 92% | NCI-H522 lung 83.5% | A549/ATCC NSCLC 103% | 786-0 renal 91.8% | COLO 205 colon 117%

COc1cccc(-c2nn(-c3ccccc3)cc2-c2ccnc(NCCCNC(=O)c3cccc(C(F)(F)F)c3)c2)c1
inactive: NCI-H23 lung 27.3% | NCI-H226 lung 13.3% | NCI-H322M lung 75.3% | HOP-62 NSCLC 48.3% | NCI-H460 lung 23.4% | 786-0 renal 29.8%
active: HOP-92 NSCLC 9.4% | NCI-H522 lung 0.301% | A549/ATCC NSCLC 8.6% | COLO 205 colon 9.99%

CN(C)CC1=NC2SC=C(c3ccccc3)C2C(=O)N1CC#N (stereo not given)
inactive: NCI-H23 lung 102% | NCI-H226 lung 85.5% | NCI-H322M lung 89.2% | HOP-62 NSCLC 102% | NCI-H460 lung 115% | NCI-H522 lung 84.5% | A549/ATCC NSCLC 96.3% | 786-0 renal 96.2% | COLO 205 colon 130%
active: HOP-92 NSCLC -14.6%

COc1cc(C2CC(=O)Nc3c2c(C)nn3-c2nc3ccccc3[nH]2)cc2c1OCC(=O)N2 (stereo not given)
inactive: NCI-H23 lung 74.6% | NCI-H226 lung 76.2% | NCI-H322M lung 94% | HOP-62 NSCLC 80.8% | NCI-H460 lung 67.1% | HOP-92 NSCLC 56.9% | NCI-H522 lung 71.4% | A549/ATCC NSCLC 66.8% | 786-0 renal 58.5% | COLO 205 colon 79.2%

c1csc(-c2c3ccc(=[N+]4CCCCC4)cc-3oc3cc(N4CCCCC4)ccc23)c1
active: NCI-H23 lung -71.3% | NCI-H226 lung -81.7% | NCI-H322M lung -78.5% | HOP-62 NSCLC -60.6% | NCI-H460 lung -57.3% | HOP-92 NSCLC -64.7% | NCI-H522 lung -70% | A549/ATCC NSCLC -56.2% | 786-0 renal -92.5% | COLO 205 colon -61.5%

CN(C)CCC=C1c2ccccc2C(C)(C)c2ccccc21
inactive: NCI-H23 lung 65.8% | NCI-H226 lung 122% | NCI-H322M lung 99.1% | HOP-62 NSCLC 64.5% | NCI-H460 lung 85.6% | HOP-92 NSCLC 36.7% | NCI-H522 lung 76.5% | A549/ATCC NSCLC 88.9% | 786-0 renal 67.4% | COLO 205 colon 68.7%

O=c1oc2ccccc2c(Cl)c1Cl
inactive: NCI-H23 lung 60.6% | NCI-H226 lung 70.8% | NCI-H322M lung 91.5% | HOP-62 NSCLC 83.3% | NCI-H460 lung 103% | HOP-92 NSCLC 97.4% | NCI-H522 lung 22.9% | A549/ATCC NSCLC 89.6% | 786-0 renal 47.3% | COLO 205 colon 11.8%

O=[N+]([O-])c1ccc(OCCO)cc1
inactive: NCI-H23 lung 99.6% | NCI-H226 lung 99.7% | NCI-H322M lung 104% | HOP-62 NSCLC 101% | NCI-H460 lung 108% | HOP-92 NSCLC 81.2% | NCI-H522 lung 102% | A549/ATCC NSCLC 105% | 786-0 renal 109% | COLO 205 colon 107%

Cc1nn(-c2ccccc2)c(Cl)c1/C=C(/NC(=O)c1ccccc1)c1nc2ccccc2[nH]1
inactive: NCI-H23 lung 106% | NCI-H226 lung 108% | NCI-H322M lung 90.3% | HOP-62 NSCLC 99% | NCI-H460 lung 109% | HOP-92 NSCLC 82.6% | NCI-H522 lung 86.6% | A549/ATCC NSCLC 90% | 786-0 renal 90.2% | COLO 205 colon 83.6%

Cc1ccc2nc(NC(=O)CSc3nc(Nc4ccc([N+](=O)[O-])cc4)c(C#N)c(-c4ccccc4)n3)sc2c1
inactive: NCI-H23 lung 99.6% | NCI-H226 lung 98.7% | NCI-H322M lung 92.6% | HOP-62 NSCLC 95.6% | NCI-H460 lung 98.7% | HOP-92 NSCLC 90.9% | NCI-H522 lung 87.3% | A549/ATCC NSCLC 93.8% | 786-0 renal 101% | COLO 205 colon 108%

N#CC1=C(/N=C/c2ccccc2)Oc2c(ccc3ccccc23)C1c1ccccc1 (stereo not given)
inactive: NCI-H23 lung 28.6% | NCI-H226 lung 52.9% | NCI-H322M lung 45.6% | HOP-62 NSCLC 21.1% | NCI-H460 lung 11.6% | HOP-92 NSCLC 50.4% | A549/ATCC NSCLC 21% | 786-0 renal 23.2%
active: NCI-H522 lung -4.7% | COLO 205 colon -23.2%

COc1ccc(C2c3ccc4ccccc4c3Oc3nc(C)[nH]c(=O)c32)cc1 (stereo not given)
inactive: NCI-H23 lung 92% | NCI-H226 lung 92.4% | NCI-H322M lung 101% | HOP-62 NSCLC 89% | NCI-H460 lung 99.4% | HOP-92 NSCLC 91% | NCI-H522 lung 77% | A549/ATCC NSCLC 109% | 786-0 renal 107% | COLO 205 colon 110%
